Activity calls are given as the source filed them.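 Rule for the calls: active = fluorescence ratio normalized to control raised more than 50% in primary screen plus both repeat runs; inactive = the rest.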

The experiment concerns TRPC4 beta (transient receptor potential cation channel C4), mouse. In words: TRPC4 cation channel opening, retest – cell-based, Fluo4 calcium, HEK293 TRPC4beta/mu-opioid, duplicates, 10 µM, confirmation (AID 2426).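 For activation: percent rise of integrated ratio over buffer wells lacking compound which define 0%.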 Particulars: Fluo4 calcium fluorescence, at 10 µM; active compounds read high.
With `Cc1cc(-c2ccc(C)c(S(=O)(=O)NCCCN(Cc3ccccc3)C(C)C)c2)on1`, the activation is 161% (active).
As for `CCc1nc(NCCc2ccccn2)c2nnn(Cc3ccccc3F)c2n1`, the activation is 154% (active).
The same measure, in the same setting: then `Cc1sc2ncnc(NCC(C)(C)N3CCOCC3)c2c1C`, with 178% (active).
With `Cc1ccc(N2CCN(c3ccc(NCc4nc5ccccc5n4C)cc3)CC2)cc1`, the activation is 79% (active).
Still for that read-out and setting: then `COc1ccc(C(CNC(=O)CN2C(=O)NC3(CCCC3)C2=O)N(C)C)cc1` (stereo not given), with 121% (active); and `Cc1cccc(NC(=S)NCC(c2cccnc2)N(C)C)c1C` (stereo not given), with 82% (active); and `Cc1ccccc1OCC(=O)NNC(=S)NC(=O)c1ccco1`, with 103% (active).
For `Cc1ccc(Sc2cc(C(=O)NCCN(C)C)c3ccccc3n2)cc1`, the activation was 91% (active).
Take `O=C(O)c1ccc(-c2ccc(/C=c3/sc4nc5ccccc5n4c3=O)o2)cc1Cl`: the result was inactive.
In the case of `Cc1ccccc1C(=O)NNC(=S)NC(=O)c1ccccc1`, the activation was 215% (active).
Take `CN(C)C(CNC(=O)c1ccc2ccccc2n1)c1ccccc1` (stereo not given): the activation was 61% (active).
Consider `Cc1cc(NC(=O)CN2CCc3ccccc3C2)nc2c1c(=O)oc1ccccc12`, for which the result was inactive.
In the case of `Cn1c(CN2CCN(c3cccc(Cl)c3)CC2)nc2ccccc21`, the activation is 119% (active).
The same measure, in the same setting: then `CN(C)C(CNC(=O)c1cnc(Cl)c(Cl)c1)c1ccccc1` (stereo not given), with 169% (active).
As for `Cc1ccc(Cl)cc1NC(=O)CNCC(c1ccccc1)N(C)C` (stereo not given), the outcome was inactive.
On to `CN(C)CCCN(C(=O)c1ccc(S(=O)(=O)N2CCOCC2)cc1)c1nc2ccc(F)cc2s1`, for which the activation is 104% (active).
Take `CN(C)CCN(C(=O)c1cccc2ccccc12)c1nc2cc3c(cc2s1)OCO3`: the outcome was inactive.
As for `Cc1ccc2c(C)c(C(=O)N(Cc3cccs3)C3CCS(=O)(=O)C3)oc2c1` (stereo not given), the result was inactive.
As to `CCN1CCN(c2c(Cl)cccc2NC(=O)c2ccc3nsnc3c2)CC1`, the activation was 57% (active).
The same measure, in the same setting: then `O=C(C1CCCN(Cc2ccncc2)C1)N1CCc2ccccc2C1` (stereo not given), with 204% (active); and `CCN(c1ccccc1)S(=O)(=O)c1ccc(C(=O)N(CCCN(C)C)c2nc3cc4c(cc3s2)OCO4)cc1`, with 99% (active).
On the same count and under the same terms, then `CC1CCCN(CCCNC(=O)c2ccc3c(c2)N(Cc2ccccc2F)C(=O)c2ccccc2S3(=O)=O)C1` (stereo not given), with 125% (active); and `O=C(Nc1nnc(-c2ccccc2Cl)o1)c1nc2ccccc2s1`, with 143% (active).
Turning to `COc1ccc(C(=O)NC(=S)NNC(=O)CCc2ccccc2)cc1`, the activation was 100% (active).
Still for that read-out and setting: then `Cc1cc(-c2nn(-c3ccccc3F)cc2CNCCc2cnc[nH]2)c(C)s1`, with 89% (active).
As to `Cc1ccc(C(=O)NC(=S)NNC(=O)c2ccccc2)cc1`, the outcome was inactive.
Turning to `Cc1csc2c(N3CCN(C(=O)NC(C)(C)C)CC3)ncnc12`, the activation is 92% (active).
The same measure, in the same setting: then `COC(=O)[C@@]1(Cc2ccc(F)cc2)[C@H]2c3cc(C(=O)N(C)C)n(CCc4ccccn4)c3C[C@H]2CN1C(=O)c1ccccc1`, with 136% (active).
In the case of `CN(CCc1ccccn1)C(=O)CC1C(=O)NCCN1Cc1ccccc1C(F)(F)F` (stereo not given), the activation is 178% (active).
Still for that read-out and setting: then `COc1cc(/C=C/C(=O)c2ccc3c(c2)OCO3)cc(Cl)c1O`, with 113% (active).
Turning to `CCn1c(N2CCN(C(=O)Nc3ccc(F)cc3)CC2)nc2ccccc21`, the activation is 119% (active).
Same read-out and setting: then `O=S(=O)(c1ccccc1)c1nnn2c1nc(NC1CCN(Cc3ccccc3)CC1)c1cc(Cl)ccc12`, with 64% (active).
For `CCOC(=O)c1oc2ccc(OC)cc2c1NC(=O)CN1CCN(C)CC1`, the outcome was inactive.
In the case of `C=CCn1c(CCNC(=O)C(C)(C)C)nc2ccccc21`, the activation is 151% (active).
Turning to `CCOC(=O)C1(CCOc2ccccc2)CCN(Cc2ccc3c(c2)OCCO3)CC1`, the outcome was inactive.
Turning to `Cc1cc(C)n(-c2nc(SCCN(C)C)c3c4c(sc3n2)CCCC4)n1`, the activation was 162% (active).
The same measure, in the same setting: then `COc1cc(OC)cc(C(=O)NC2CCCN(Cc3ccc(Cl)cc3)C2)c1` (stereo not given), with 111% (active).
On the same count and under the same terms, then `CN(C)C(CNC(=O)CCc1c[nH]c2ccccc12)c1ccccc1` (stereo not given), with 89% (active).
For `CCCCN(CC)CCCNC(=O)Cn1nc(Cc2ccncc2)c2ccccc2c1=O`, the activation was 162% (active).
With `COC(=O)C1=C(C)N(Cc2ccccc2)C(=NCCc2ccccn2)N[C@H]1c1cccc(F)c1`, the activation is 109% (active).

The values above are taken from PubChem BioAssay.
